# Experimental data published in PubChem BioAssay AID504916 (The Scripps Research Institute Molecular Screening Center, 2011).
# This is one part of the list. Values without a mark were called inactive. How the calls were made is not given here.
# Molecular target: 5-hydroxytryptamine receptor 5A (Homo sapiens) (UniProt P47898)
# Assay: inverse agonism at human 5-HT5A receptor – cell-based, luminescence, confirmation (AID 504916);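 further: 0% = cells with DMSO and 100% = no cells with DMSO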
# Conditions: HTR5A-expressing cells, at 9.3 µM, hits give high values
# 5-hydroxytryptamine receptor 5A (Homo sapiens), sequence (P47898 whole entry, looked up): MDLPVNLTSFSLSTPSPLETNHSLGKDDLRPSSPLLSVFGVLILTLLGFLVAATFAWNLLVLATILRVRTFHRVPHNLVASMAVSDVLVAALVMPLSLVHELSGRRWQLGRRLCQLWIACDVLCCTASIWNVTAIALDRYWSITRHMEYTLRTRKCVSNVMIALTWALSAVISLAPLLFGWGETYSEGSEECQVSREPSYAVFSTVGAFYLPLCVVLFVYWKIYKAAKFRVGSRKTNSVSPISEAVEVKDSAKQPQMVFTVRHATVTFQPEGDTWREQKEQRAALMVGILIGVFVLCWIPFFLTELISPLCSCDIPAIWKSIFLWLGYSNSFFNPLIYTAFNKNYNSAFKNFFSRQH
row,SMILES,inhibition
1,CCOC(=O)NC(=O)C(=CNc1cccc(OC)c1)C(=O)NC(=O)OCC,-98.8%
2,Cc1noc(C)c1COc1cccc(C(=O)Nc2cccnc2)c1,4.42%
3,Cc1cc(C)n(-c2ccc(Cl)c(C(=O)O)n2)n1,-6.82%
4,COc1ccc(-c2nnc(SC(C)C(=O)NC3CC3)o2)cc1 (configuration not stated),1.03%
5,O=c1ccc2c(-c3ccccc3S(=O)(=O)O)c3ccc(O)c(O)c3oc-2c1O,-16.7%
6,O=C(/C=C/c1ccc(Cl)c([N+](=O)[O-])c1)c1ccc(O)cc1,-8.27%
7,CCCCCCCCc1c(O)nc(-n2[nH]c(C)c(CCO)c2=O)[nH]c1=O,-15.1%
